# From PubChem BioAssay
# KLK7 zymogen act = proKLK7 (human) activation, primary screen | purified proKLK7, EDANS-DABCYL substrate fluorescence; 100% is mature enzyme control, 0% vehicle | activation, % at 7 µM | P49862 | hit rate 0.9% among 370,000;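 active means activation above the mean of all tested compounds plus 3 SD, computed per campaign excluding outliers beyond control limits, cut at about 13% in these data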
# Target sequence (P49862 whole entry, looked up): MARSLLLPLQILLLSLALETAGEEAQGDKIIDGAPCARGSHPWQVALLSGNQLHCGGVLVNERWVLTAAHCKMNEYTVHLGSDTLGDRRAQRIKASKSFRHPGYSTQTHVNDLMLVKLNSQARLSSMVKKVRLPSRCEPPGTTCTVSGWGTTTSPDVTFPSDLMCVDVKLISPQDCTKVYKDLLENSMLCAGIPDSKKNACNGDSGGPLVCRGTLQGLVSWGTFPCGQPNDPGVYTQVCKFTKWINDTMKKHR
# rCAG binder = molecules binding r(CAG) RNA repeats; r(CAG) RNA repeat, TO-PRO-1 dye displacement fluorescence; inhibition, % at 3 µM; hit rate 1.3% among 370,000; AID 651821;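 active means inhibition above the plate cutoff, the mean of all test compounds on that plate plus 3 SD, cut at about 35% in these data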;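 further: 0% = DMSO alone and 100% = 100 µM mitoxantrone as full dye displacement; higher means more dye released from RNA so lower well fluorescence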
# ADAM17 inh = inhibits human ADAM17. P78536. recombinant ADAM17, EDANS/DABCYL FRET peptide cleavage. inhibition, % at 6.95 µM. hit rate 0.83% among 370,000;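 active means inhibition above the mean of compounds lying between control limits plus 3 SD, set per campaign, cut at about 8.5% in these data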;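 further: 0% = DMSO-only wells as the low control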
# ADAM10 inh = ADAM10 inhibition, QFRET primary screen; O14672; recombinant ADAM10, EDANS/DABCYL FRET peptide cleavage, 3 h; inhibition, % at 7 µM; hit rate 0.62% among 370,000;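 active means inhibition above a per-campaign cutoff equal to the mean of compounds falling between control-based bounds plus 3 SD, cut at about 20% in these data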;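 further: 0% = DMSO wells while the 100% control is not disclosed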
# Pemphigus Ab inh = human desmoglein-3 autoantibody binding inhibition. DSG3-coupled beads, scFv-anti-DSG3-GFP binding, flow cytometry; hits give low values. AID 588358. P32926. hit rate 0.48% among 310,000. binding (percent of control), % at 10 µM;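 active means binding more than 3 SD below its plate's average and above zero; inconclusive means below that plate limit but binding exactly zero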;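 further: hits lower antibody fragment binding to DSG3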
# MPTP block = inhibitors of mitochondrial permeability transition pore. isolated mouse mitochondria, Ca2+ swelling absorbance, 30 min. inhibition, % at 10 µM. hit rate 1.4% among 360,000. AID 602449;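 active means inhibition of 50% or more, scaled per plate between neutral and stimulator controls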;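 further: 0% = DMSO wells given calcium and 100% = 1 mM EGTA wells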
# rCAG bind conf = r(CAG) RNA repeat binding, confirmation | shares compounds with rCAG binder | TO-PRO-1 dye displacement fluorescence | inhibition, % at 3 µM | hit rate 70% among 4,300;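 active means inhibition above a per-plate cutoff, the mean inhibition of sample wells plus 3 SD, cut at about 35% in these data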;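 further: loss of TO-PRO-1 fluorescence as compound displaces dye from 1x1 AA loop RNA; 0% = DMSO only wells and 100% = 100 µM mitoxantrone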
# dCAG dye counter = disrupts DNA CAG TO-PRO-1 complex, flagging rCAG hits. d(CAG) DNA oligo TO-PRO-1 dye displacement, fluorescence. hit rate 94% among 4,300. inhibition, % at 3 µM. AID 652068. shares compounds with rCAG binder;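 active means inhibition above its plate's cutoff, the mean test-well inhibition plus 3 SD, cut at about 4.8% in these data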;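 further: 0% = DNA dye mix with DMSO and 100% = 100 µM mitoxantrone; hits displace the dye from DNA and so lower well fluorescence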
# The depositor's hits bear a star; ? = inconclusive; . = no result shown. An excerpt weighted towards active compounds, which were near 4.7% of everything screened.
SMILES,KLK7 zymogen act,rCAG binder,ADAM17 inh,ADAM10 inh,Pemphigus Ab inh,MPTP block,rCAG bind conf,dCAG dye counter
Cc1cc(C)c(C)c(S(=O)(=O)Nc2cccc(S(=O)(=O)Nc3ccccc3C(=O)O)c2)c1C,0,78*,-1,-9,89,1,73*,38*
CN1c2ccc(C#CC3CC3)cc2[C@@H]2[C@@H](CCN2C(=O)C2CCOCC2)[C@H]1CO,0,10,-8,-28,.,.,.,.
Cc1cc(NS(=O)(=O)c2ccc(NC(=O)CSc3nnc(-c4ccccn4)n3-c3ccccc3)cc2)nc(C)n1,0,22,-1,-3,.,.,.,.
COc1ccccc1NC(=O)CSc1nnnn1Cc1ccccc1,0,-7,0,0,116,-2,.,.
COC(=O)[C@]12C[C@H](CC(=O)N3CCN(C(=O)c4ccco4)CC3)C(=O)N(Cc3ccc4c(c3)OCO4)C1=C[C@H](COCc1ccccc1)O[C@@H]2C,0,6,0,2,.,.,.,.
CCNC(=O)c1cc2c(c(-c3cccc(-c4cccc(C(=O)N(C)C)c4)c3)n1)[C@@H](CCO)N(S(=O)C(C)(C)C)C2 (some centres undefined),0,12,-6,-20,.,1,.,.
COc1ccc(CN2c3ccccc3C(=O)CS2(=O)=O)cc1OC,0,35*,1,1,.,.,13,6.5*
NS(=O)(=O)c1cccc(Nc2nc3ccccc3nc2NS(=O)(=O)c2ccc(Cl)cc2)c1,0,90*,-21,-40,133,7,89*,68*
O=S(=O)(Nc1ncnc2sc3c(c12)CCC3)c1ccc(Cl)s1,1,57*,-6,-8,94,6,35*,11*
Cc1ccc2nc(NC(=O)c3ccc(Cl)s3)sc2c1,0,0,-2,-19,100,1,.,.
Cc1ccc2[nH]c(C(=O)O)c(NC(=O)CN3CCN(c4cccc(C)c4C)CC3)c2c1,-1,65*,-4,-6,118,-2,69*,28*
O=C(O)c1ccccc1-c1ccccc1C(=O)Nc1ccc2c(c1)oc(=O)c1ccccc12,-1,66*,-89,-403,105,2,65*,24*
COc1ccc(-c2csc(NC(=O)Nc3ccccc3)n2)cc1,0,40*,-4,6,87,3,14,16*
CC1CCCN(C(=O)c2cccc(S(=O)(=O)Nc3cc(C(F)(F)F)ccc3Cl)c2)C1 (centres undefined),0,62*,0,0,99,37,60*,27*
O=C1O[C@H](CO)[C@@H](O)[C@H](O)[C@H]1O,-2,0,-3,-1,100,-2,.,.
Cc1ccc(C(=O)Nc2ccccc2C(=O)NC(Cc2ccccc2)C(=O)O)cc1 (centres undefined),0,43*,-1,2,100,0,38*,8.7*
CCc1cc2c(nc1CC)CCCN2S(=O)(=O)c1ccc(C#N)cc1,1,2,-3,-4,.,.,.,.
COC(=O)[C@]12C[C@H](CC(=O)N3CCCCC3)C(=O)N(CCc3ccc(OC)c(OC)c3)C1=C[C@H](C(C)(C)C)O[C@@H]2C,0,0,-2,-5,.,.,.,.
CNC(=O)Nc1cccc(C(F)(F)F)c1,-1,3,-3,-2,104,5,.,.
CC(C)CCN1C(=O)c2ccc(C(=O)Nc3ccc(O)cc3C(=O)O)cc2C1=O,-1,98*,2,-6,97,0,84*,51*
O=C(Nc1ccc(C(F)(F)F)cc1)OC1CCC12CCCCC2 (centres undefined),0,2,0,-1,.,.,.,.
CCOc1ccc(C(=O)/C=C/Nc2ccc(S(=O)(=O)Nc3onc(C)c3C)cc2)cc1,0,42*,8,2,99,2,64*,25*
Cc1ccc(S(=O)(=O)N2[C@@H](c3ccc(F)cc3)C(C(=O)O)=CC[C@H]2c2ccc3c(c2)OCO3)cc1,0,53*,-4,1,115,-1,51*,17*
CCOc1ccc(-n2c(COc3ccccc3)nnc2SCC(=O)Nc2ccc(OCc3ccccc3)cc2)cc1,0,10,2,10,.,.,.,.
O=[N+]([O-])c1cccc(-c2ccc(/C=N/NC(=S)Nc3cccc(F)c3)o2)c1,0,39*,1,1,102,0,25,13*
SMILES,KLK7 zymogen act,rCAG binder,ADAM17 inh,ADAM10 inh,Pemphigus Ab inh,MPTP block,rCAG bind conf,dCAG dye counter
CCN(CC(=O)Nc1ccc2c(c1)OCCO2)C(=O)CCc1ccccc1Cl,0,0,2,2,110,-2,.,.
Cc1ccc(N2C(=O)c3ccccc3C2C(=O)c2ccc(O)cc2O)cc1 (centres undefined),1,20,3,10,106,29,.,.
O=C(NCc1cccc(F)c1F)C1CCC(=O)N(C2CCCCCC2)C1 (centres undefined),0,-5,2,3,99,0,.,.
Oc1cc(O)cc(C=Cc2ccc(O)c(O)c2)c1,-135,38*,-48,-140,.,.,29,15*
Cc1ccc(NC(=O)CN2C(=O)S/C(=C/c3ccc(-c4cc(C(=O)O)ccc4C)o3)C2=O)cc1C,0,46*,-6,-16,102,3,91*,74*
Cc1ccc(SCCNC(=O)c2ccccc2)cc1,-1,-3,-2,3,98,0,.,.
O=C1/C(=C/c2cccs2)SC(=S)N1NS(=O)(=O)c1ccccc1,0,54*,0,5,98,3,30,6.8*
Oc1ccc(/C=C/c2ccc3cccc(O)c3n2)cc1Br,-6,50*,7,11,97,5,29,14*
O=C(O)c1ccc(COc2ccccc2/C=C2\NC(=O)N(Cc3ccccc3F)C2=O)cc1,0,42*,-3,-12,103,0,45*,14*
Cc1c(Cl)cccc1N1C(=O)CC(NNC(=O)c2ccc3c(c2)OCO3)C1=O (centres undefined),0,15,-3,-6,87,-1,.,.
CCOC(=O)N1CCN(C(=O)C(CC)c2ccccc2)CC1 (centres undefined),-1,39*,-1,8,96,-1,6,1
Cc1ccc(NC(=O)c2cc(NC(=O)c3ccccc3C(=O)O)ccc2N2CCCCC2)cc1,-1,1,-1,-5,99,1,.,.
